IMPase cell inh = cell-permeable inhibitors of inositol monophosphatase (IMPase) | AID 901 | P97697 | CHO-M1 cells, IP1 accumulation, HTRF TR-FRET ratio | inhibition (IP1 accumulation), % at 46.1 µM | 120,000 tested, under 10 active; active = well fitted curve in the direction sought with a large enough effect in the signal ratio, not every such curve was filed as active; inconclusive = small, poorly fitted or top-dose-only effect, or a change in a side signal; inactive = no such curve, though single readings can be large or run the other way; the % refers to the signal ratio;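 also: cells stimulated with carbachol in lithium chloride buffer; plate controls were DMSO basal wells for no effect and reference inhibitor wells for full effect; higher means more IMPase inhibition seen as more IP1 and lower FRET ratio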
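Cellular IMPase inhibition is scored as a rise in cytosolic IP1, detected by competitive TR-FRET between d2-labelled IP1 and a europium anti-IP1 antibody. M1-expressing CHO cells were stimulated with carbachol for 30 min at 37C, with lithium (50 mM LiCl) present in the buffer.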
PNC assembly inh = perinucleolar compartment assembly inhibition. PC3M PTB-GFP, PNC prevalence imaging, 16 h; hits give low values. activity change (PNC), negative = inhibition, % at 10 µM. hit rate 3.1% among 140,000;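 active = readout at or below -70, meaning at least 70% loss of cells showing the perinucleolar compartment, a nuclear body marking cancer cells; inconclusive = readout between -30 and a set limit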;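 also: plate controls were DMSO wells for no effect and camptothecin positive control wells for full effect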
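Compounds are pinned in duplicate onto adhered PC3M cells stably expressing GFP-tagged PTB and incubated 16 h at 37 C. Cells are then fixed, nuclei stained with Hoechst, and PNC-positive cells counted.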
IMPase Li inh = membrane-permeable IMPase blocker, potentiated with lithium | Potency, µM (top dose mostly 59.4 µM), inactives show top-dose activity, negative = IMPase inhibition, hits mostly inhibitors | CHO-M1 cells, IP1 TR-FRET (IP-One), carbachol + lithium | hit rate 0.35% among 210,000 | AID 1457;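 also: IP1 builds up when IMPase is blocked and the TR-FRET signal falls; potency is read from the fitted curve at half-maximal effect; plate controls were basal vehicle for no effect and high inhibitor control for full effect; nearly all actives have a fitted effect of over 50% in size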
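Lithium-sensitised IP1 accumulation assay; M1-expressing CHO cells treated 30 min at 37C with compound. Competitive antibody detection by time-resolved FRET followed a 10 min room-temperature lysis step.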
ALOX12 inhib = 12-hLO (ALOX12) enzyme inhibition; Potency, µM (top dose mostly 57.1 µM), for inactives: at the top dose activity change, negative = inhibition, most hits filed as inhibitors; hit rate 0.12% among 150,000; purified 12-hLO, xylenol orange hydroperoxide absorbance; also: potency is read from the fitted curve at half-maximal effect; nearly all actives have a fitted effect of over 55% in size
Target sequence (P18054 whole entry, looked up): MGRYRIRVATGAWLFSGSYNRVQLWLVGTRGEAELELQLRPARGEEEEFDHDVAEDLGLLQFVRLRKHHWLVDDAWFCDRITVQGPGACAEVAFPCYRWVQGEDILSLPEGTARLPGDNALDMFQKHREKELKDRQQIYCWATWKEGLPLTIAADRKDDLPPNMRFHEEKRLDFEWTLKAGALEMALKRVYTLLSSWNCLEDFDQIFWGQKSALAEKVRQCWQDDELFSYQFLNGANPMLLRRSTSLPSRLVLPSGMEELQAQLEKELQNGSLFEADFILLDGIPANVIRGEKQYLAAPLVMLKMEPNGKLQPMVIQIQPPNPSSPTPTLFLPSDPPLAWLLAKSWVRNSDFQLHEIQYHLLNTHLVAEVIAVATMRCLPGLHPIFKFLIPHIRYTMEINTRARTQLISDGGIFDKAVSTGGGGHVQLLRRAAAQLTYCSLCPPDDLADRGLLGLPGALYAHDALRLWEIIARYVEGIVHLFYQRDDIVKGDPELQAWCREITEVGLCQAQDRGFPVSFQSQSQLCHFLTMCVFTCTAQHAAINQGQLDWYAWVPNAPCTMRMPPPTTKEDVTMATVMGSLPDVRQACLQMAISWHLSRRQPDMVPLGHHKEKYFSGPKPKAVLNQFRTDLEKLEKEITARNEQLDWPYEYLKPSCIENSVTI
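Hydroperoxide output read as Fe(III)-xylenol orange absorbance, 573-to-405 nm ratio, after 30 min reaction with 40 uM arachidonic acid. Enzyme: 150 nM purified human 12hLO, 15 min compound preincubation; 25 mM Hepes pH 7.0, room temperature.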
HPGD block = HPGD (human) dehydrogenase inhibition; Potency, µM, for inactives: at the top dose activity change, negative = inhibition, hits mostly inhibitors; hit rate 4.3% among 150,000; purified HPGD, NADH fluorescence kinetic, PGE2 substrate; active = well fitted inhibition curve with a large enough effect, not every such curve was filed as active; inconclusive = small, poorly fitted or top-dose-only effect, or another doubt; inactive = no such curve, though single readings can be large or run the other way; also: potency is read from the fitted curve at half-maximal effect
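20 nM HPGD preincubated 15 min at room temperature with compound in 50 mM Tris-HCl pH 8, 0.01% Tween 20. Started with 1 mM NAD+ and 30 uM prostaglandin E2; NADH fluorescence (360/450 nm) read 5 times over 30-s intervals, last minus first.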
ALDH1A1 block = ALDH1A1 (human) enzyme inhibition. P00352. Purified ALDH1A1, NADH fluorescence, propionaldehyde substrate. Potency, µM (series often up to 75.3 µM), inactives show top-dose activity, negative = inhibition, actives largely listed as inhibitors. hit rate 7.3% among 220,000; active = well fitted inhibition curve with a large enough effect, not every such curve was filed as active; inconclusive = small, poorly fitted or top-dose-only effect, or another doubt; inactive = no such curve, though single readings can be large or run the other way;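 also: potency is read from the fitted curve at half-maximal effect; plate controls were no enzyme wells and a reference inhibitor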
* = called active by the depositor; [ ] = dose if it differs, or a comment. Rows were chosen to be rich in hits. Some 11% of all compounds tested hit in one or more screens of this group. Unless noted, calls follow the shape of the dose curve; as a rule, active = well fitted curve in the direction sought with a large enough effect; inconclusive = small, poorly fitted or top-dose-only effect, or another doubt; inactive = no such curve, though single readings can be large; an effect the other way counts as inactive or inconclusive. Unless noted, % is scaled to controls: 0 for no effect and ±100 for the full control effect.

What do the screens show for `CCCC(c1nnnn1CC1CCCO1)N1CCN(c2ccccc2)CC1` (stereo not given)?
IMPase Li inh: 10.6%; ALDH1A1 block: -2.9%

How did COc1ccc(-c2nc3cnc(N4CCNCC4)nc3n(CCC#N)c2=O)cc1 do in these assays?
IMPase Li inh: 0.0%; ALOX12 inhib: -0.3%; HPGD block: -28.1%; ALDH1A1 block: inconclusive

What do the screens show for `O=C1NC(=Nc2ccccc2)/C(=C/c2ccco2)S1`?
IMPase cell inh: 11.0; PNC assembly inh: -19.0; IMPase Li inh: 2.2%; ALOX12 inhib: -2.6%; HPGD block: -14.1%; ALDH1A1 block: inconclusive

How did Cc1ccc(CC(=O)Nc2nc3c(s2)CCCC3)cc1 do in these assays?
IMPase cell inh: 2.0; PNC assembly inh: -100.3*; IMPase Li inh: 25.4%[38.3 µM]; ALOX12 inhib: 1.5%; HPGD block: -11.0%; ALDH1A1 block: -3.3%

How did NC(=O)c1ccc(N2CCCCCC2)c([N+](=O)[O-])c1 do in these assays?
IMPase Li inh: 4.1%; ALDH1A1 block: inconclusive

How did C/C(CCC(=O)OC[C@@H]1O[C@H](C#Cc2ccccc2)C=C[C@@H]1Oc1ccc(C)cc1)=N/OC[C@@H](C)[C@H](OCc1ccccc1)C(C)C do in these assays?
ALDH1A1 block: -0.8%[13.5 µM]

Results for NC(=O)c1cnn(Cc2ccc(Cl)cc2)c1N ?
IMPase cell inh: -0.3; PNC assembly inh: 13.5; IMPase Li inh: 3.6%[38.3 µM]; ALOX12 inhib: -4.0%; HPGD block: -1.3%; ALDH1A1 block: 6.5%

Results for COc1ccccc1-c1nc(SCC(=O)Nc2ccc(C)c(C)c2)n[nH]1 ?
IMPase cell inh: -0.1

How did Cc1noc(C(=O)N2CC3(C)CC2CC(C)(C)C3)c1Cl (stereo not given) do in these assays?
IMPase cell inh: 9.1; PNC assembly inh: inconclusive; IMPase Li inh: 1.1%[38.3 µM]; ALOX12 inhib: -3.0%; HPGD block: -8.4%; ALDH1A1 block: 17.8µM*

Results for Cc1cc(O)c(C=O)c2c1C(=O)Oc1c(COC(=O)/C=C/C(=O)O)c(O)c(C(=O)O)c(C)c1O2 ?
IMPase Li inh: -20.8%; ALOX12 inhib: inconclusive; HPGD block: 1.41µM*; ALDH1A1 block: 4.47µM*

How did COc1ccc(C(=O)Oc2cc3c4c(c2)C(C)=CC(C)(C)N4C(=O)C3=O)cc1OC do in these assays?
IMPase cell inh: 0.1; PNC assembly inh: -20.7; IMPase Li inh: 4.7%; ALOX12 inhib: -0.1%; HPGD block: 31.6µM*; ALDH1A1 block: inconclusive

How did O=C(CCCOc1ccc(Cl)cc1Cl)NCC1CCCO1 (stereo not given) do in these assays?
IMPase cell inh: -2.4; PNC assembly inh: -8.9; IMPase Li inh: 7.1%; ALOX12 inhib: 0.4%; HPGD block: 11.2µM*; ALDH1A1 block: inconclusive

How did CN(C)/C=C1\C(=O)N(c2ccc(Cl)cc2)CS1(=O)=O do in these assays?
IMPase cell inh: 9.7; PNC assembly inh: inconclusive; IMPase Li inh: -7.9%[38.3 µM]; ALOX12 inhib: -5.8%; HPGD block: 15.8µM*; ALDH1A1 block: 4.9%

How did CCOC(=O)N1CCN(C(=O)CN(c2ccccc2)S(C)(=O)=O)CC1 do in these assays?
IMPase Li inh: -2.4%; ALDH1A1 block: 11.8%

How did CC(N=Cc1cccc(O)c1O)c1ccccc1 (stereo not given) do in these assays?
IMPase cell inh: 20.4; PNC assembly inh: -0.4; IMPase Li inh: 45.3%[38.3 µM]; ALOX12 inhib: inconclusive; HPGD block: 2.82µM*; ALDH1A1 block: inconclusive

How did Cc1noc(C)c1COC(=O)CCCc1c[nH]c2ccccc12 do in these assays?
IMPase cell inh: 2.1; PNC assembly inh: 6.4; IMPase Li inh: 38.9%[38.3 µM]; ALOX12 inhib: -6.2%; HPGD block: inconclusive; ALDH1A1 block: 14.1µM*

How did N#Cc1ccc(CN2CC3(CCN(C(=O)c4csnn4)CC3)C2)cc1 do in these assays?
IMPase Li inh: 6.7%; ALOX12 inhib: -0.3%; HPGD block: -7.3%; ALDH1A1 block: 10.5%

Source: PubChem BioAssay (National Center for Advancing Translational Sciences (NCATS))
